High-throughput results as filed in PubChem.
The entries come from a sample that favours hits as a whole.
Pf Dd2 inh = qHTS Primary assay for Inhibitors of Plasmodium falciparum Dd2 growth in vitro | P. falciparum Dd2 growth, SYBR Green, 72 h | Potency, µM (doses to about 28.9 µM), inactives show at the highest dose activity, negative = inhibition, actives largely listed as inhibitors | 120,000 compounds, 4.3% hits | AID 1347417, 2020; active = well fitted inhibition curve with a large enough effect;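 note: plate controls were DMSO vehicle for no effect and reference drug for full effect; nearly all actives have a fitted effect of over 65% in size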
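Infected erythrocytes (Dd2, 0.3% parasitemia, 2.5% hematocrit final) are added to compound in RPMI-1640/Albumax II medium, grown 72 h at 37C in low oxygen, then lysed with saponin/Triton-X containing SYBR Green and read by fluorescence.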
* hit, by the source's call; [ ] = remark or other dose. Potency is the fitted concentration of half-maximal effect.

What do the screens show for `COc1ccc(Nc2cc(C)c3cc(NC(=O)COc4cccc(C)c4)ccc3n2)cc1`?
Pf Dd2 inh: 4µM*

Results for COc1cccc(-c2cc(-c3cn[nH]c3)c3cncn3c2)c1 ?
Pf Dd2 inh: inactive

Results for CC(NC(=O)c1ccc(CSc2nc3ccncc3n2Cc2ccc(F)cc2)cc1)c1ccccc1 (stereo not drawn) ?
Pf Dd2 inh: 8.9µM*

What do the screens show for `CC(=O)NCCC(=O)N1Cc2ccccc2CC2(CCN(CC3CCNC3)C2)C1` (stereo not drawn)?
Pf Dd2 inh: -12%

Results for Cc1ncc(CO)c2c1Oc1nc(-c3ccccc3)nc(SCC(=O)Nc3cccc(C(F)(F)F)c3)c1C2 ?
Pf Dd2 inh: inactive

How did COc1ccc(CCC(=O)N2C[C@@H](Oc3ccccc3)C[C@H]2C(=O)NC2CC2)cc1 do in these assays?
Pf Dd2 inh: 9%

Results for Cc1ccc(N2CCC(NC(=O)Cc3ccccc3C)C2=O)cc1C (stereo not drawn) ?
Pf Dd2 inh: inactive

Results for O=C(Nc1cccc(C(F)(F)F)c1)N[C@H]1CO[C@H]2[C@@H]1OC[C@@H]2Nc1nccc(C2CCCC2)n1 ?
Pf Dd2 inh: -25%

Results for Cc1ccc(C)c(N2CCN(c3nc4ccc(C(=O)c5ccccc5)cc4n4cnnc34)CC2)c1 ?
Pf Dd2 inh: -11%

What do the screens show for `CCOc1ccc(-c2nnc(SCC(=O)NCc3ccccc3Cl)o2)cc1`?
Pf Dd2 inh: 14%

How did O=c1c2[nH]c3ccccc3c2nc(SCc2ccccc2F)n1-c1ccc(F)cc1 do in these assays?
Pf Dd2 inh: 33%

Results for Cc1ccc(NC(=O)C(=O)NCC2(c3ccccc3)CCCC2)cc1C ?
Pf Dd2 inh: 3%

Results for CC(=O)N1CCC(C(=O)N[C@H]2CCN3C(=O)N(c4cccc(C(F)(F)F)c4)C(=O)[C@@H]3C2)CC1 ?
Pf Dd2 inh: 0%

Results for O=C(C[C@H]1NC(=O)c2ccccc2NC1=O)NCCn1cnc2ccccc21 ?
Pf Dd2 inh: -20%

What do the screens show for `COc1cc(NC(=O)O[C@@H]2CC[C@]3(C)C(CC[C@@H](O)[C@H]3CC(=O)N3CCCC3)[C@]2(C)CO)cc(OC)c1OC` (stereo partly drawn)?
Pf Dd2 inh: inactive

Results for CC(=O)c1ccc(N2CCN(c3ncnc4c3cnn4C)CC2)cc1 ?
Pf Dd2 inh: inactive

How did Cc1cc2c(N[C@@H]3CCOC[C@H]3OCc3c(C)noc3C)ncnc2s1 do in these assays?
Pf Dd2 inh: -25%

How did O=C(NCCc1c[nH]c2ccccc12)[C@@H]1C[C@H]2C(=O)NCCCCCCN(C(=O)c3ccco3)[C@H]2C1 do in these assays?
Pf Dd2 inh: 1.1µM*

How did Cc1ccccc1NC(=O)CSc1nnc(C)c(=O)[nH]1 do in these assays?
Pf Dd2 inh: 29%

What do the screens show for `COc1ccccc1C(=O)N1CCC2(C1)C(=NC1CCCCC1)NC(=O)N2c1cc(F)cc(F)c1` (stereo not drawn)?
Pf Dd2 inh: -20%

What do the screens show for `Fc1ccc(-c2ccc(CNCCSc3nnnn3-c3ccccc3)o2)cc1Cl`?
Pf Dd2 inh: 46%

How did O=C(c1ccc(Cl)cc1)N1CCC(N2CCCC2=O)CC1 do in these assays?
Pf Dd2 inh: inactive

What do the screens show for `CCN1CCN(C(=O)C2CCc3nc(N4CCN(C(=O)C5CCC5)CC4)sc3C2)CC1` (stereo not drawn)?
Pf Dd2 inh: -2%

What do the screens show for `COC(=O)C1=CN(CC(=O)NC(C)CCc2ccccc2)S(=O)(=O)N=C1C` (stereo not drawn)?
Pf Dd2 inh: inactive

Results for O=C(Nc1ccc(-c2nc3ccccc3o2)c(O)c1)c1ccccc1 ?
Pf Dd2 inh: inactive

How did CCOc1ccc(NC(=O)CCCOc2cc(=O)n(C)c3ccccc23)cc1 do in these assays?
Pf Dd2 inh: 5%

What do the screens show for `CN1CCC(N2CCN(S(=O)(=O)c3ccc(Cl)cc3)CC2)C1=O` (stereo not drawn)?
Pf Dd2 inh: 4%

What do the screens show for `CCc1noc(-c2cccn3c(CNC(=O)COc4cccc(C)c4)nnc23)n1`?
Pf Dd2 inh: -17%

What do the screens show for `COc1ccccc1CN1COc2ccc3c(oc(=O)c4ccccc43)c2C1`?
Pf Dd2 inh: 0.56µM*

How did COc1ccc(CCCN2C(=O)O[C@@H]3CN(S(=O)(=O)N4CCCC4)C[C@@H]32)cc1 do in these assays?
Pf Dd2 inh: -4%

What do the screens show for `O=C(NCc1cccs1)c1ccc(Cn2c(SCc3ccc(F)cc3)nc3cccnc32)cc1`?
Pf Dd2 inh: -19%

What do the screens show for `CCN(CC)CCCNC(=O)c1c(C)oc2ncn(CC(C)C)c(=O)c12`?
Pf Dd2 inh: 18%

Results for Cn1cc(S(=O)(=O)N2CCCCC2)cc1C(=O)Nc1ccc(OC(F)(F)F)cc1 ?
Pf Dd2 inh: 11µM*

Results for CC(C)CCNC(=O)c1cnc2c(c1)N([S+](=O)([O-])c1cccnc1)CCC2 ?
Pf Dd2 inh: -15%[44.1 µM]

What do the screens show for `CN(C)C(=O)CC(O)c1cc2n(n1)CCN(Cc1ccc3c(c1)OCCO3)C2` (stereo not drawn)?
Pf Dd2 inh: 31%

What do the screens show for `C=CCN1CCN(C(=O)CCC[C@@H]2[C@H]3CCCN4CCC[C@@H](CN2Cc2ccccc2)[C@@H]34)CC1`?
Pf Dd2 inh: inactive

How did COc1ccc(NC(=O)c2c(NCc3cccs3)sc3c2CCCC3)cc1 do in these assays?
Pf Dd2 inh: 7.9µM*

How did COC1CN(c2cccc(F)c2)C12CCN(C(=O)CC1CCCCC1)CC2 (stereo not drawn) do in these assays?
Pf Dd2 inh: 8.9µM*

What do the screens show for `Cn1c(CN2CCCCC2)nc2cc(NC(=O)c3ccc(Cl)cc3)ccc21`?
Pf Dd2 inh: -14%

What do the screens show for `COc1ccc(N2CCN(C(=O)c3ccc4c(c3)N(Cc3cccc(Cl)c3)C(=O)c3ccccc3S4(=O)=O)CC2)cc1`?
Pf Dd2 inh: -5%

What do the screens show for `Cc1nsc(NC(=O)NC23CC4CC(C2)CC(C(C)C)(C4)C3)n1`?
Pf Dd2 inh: inactive

What do the screens show for `CCC(=O)N1CCc2cc(CNS(=O)(=O)c3ccc(NC(=O)CC(C)C)cc3)ccc21`?
Pf Dd2 inh: 13%

How did CC(=O)N1CC2(CCN(C(=O)c3ccc(Cl)cc3)CC2)Cc2ccccc21 do in these assays?
Pf Dd2 inh: 3%

What do the screens show for `O=C(c1nc(-c2ccc(F)cc2)c2cnccn12)N1CCCC1`?
Pf Dd2 inh: 6.3µM*

What do the screens show for `O=C1CCN(C(=O)[C@H](Cc2ccccc2)NC(=O)c2ccoc2)CCCOCCN1`?
Pf Dd2 inh: -28%

How did Cc1c(C)n(Cc2ccccc2)c2ccc(C(=O)NCCc3ccccc3Cl)cc12 do in these assays?
Pf Dd2 inh: -18%

Results for O=C(Nc1ccc2c(N3CCCC3)ncnc2c1)c1cccc(Br)c1 ?
Pf Dd2 inh: 0.89µM*

Results for Cc1ccc(CNC(=O)c2cc(C)nc3c2c(C)nn3-c2ccc(C)cc2)cc1 ?
Pf Dd2 inh: 14%

Results for O=C(NC1CCCCC1)O[C@@H]1CO[C@H]2[C@@H]1OC[C@@H]2n1nnnc1SCc1ccco1 ?
Pf Dd2 inh: inactive

How did Cc1ccc(-c2nnc(Nc3cccc(C(F)(F)F)c3)c3ccccc23)cc1S(=O)(=O)N1CCOCC1 do in these assays?
Pf Dd2 inh: 10µM*
